This is a sample that favours compounds with a hit; in the whole collection about 3.5% have one here.
GPR151 ag = human GPR151 activation; 1% of 650,000 active; PathHunter beta-arrestin GPR151 cells, luminescence; activation, % at 11.2 µM; in the data active = activation above about 4.9%;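 also: 0% = median of compound wells and 100% = cells with positive control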
TEAD-YAP block = TEAD-YAP interaction inhibition. HEK-TIYL cells, TEAD-Gal4/YAP UAS-luciferase luminescence. inhibition, % at 9.12 µM. 1.4% of 640,000 active. AID 1259422; in the data active = inhibition above about 32%;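 also: 0% = median of test compound wells and 100% = reference inhibitor wells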
MITF primary = human MITF inhibition, primary screen | 0.91% of 650,000 active | AID 1259374 | O75030 | inhibition, % at 2.6 µM | AlphaScreen MITF homodimerization, bead proximity signal; in the data active = inhibition above about 50%;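 also: 0% = vehicle wells with protein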
FBW7 activator = activators of human E3 ligase FBW7; Q969H0; AlphaScreen FBW7–phospho-cyclin E peptide binding, activator screen; normalized activity (activation), % at 26.1 µM; 0.13% of 650,000 active; AID 1259310; in the data active = normalized activity above about 1.9%;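 also: purified mutant Fbw7 with reduced substrate affinity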
Active calls of the source: *; . = not tested or not shown.

SMILES	GPR151 ag	TEAD-YAP block	MITF primary	FBW7 activator
C=CCNC(=O)c1c(-c2ccccc2)nc2cc(C)ccn12	-1	14	17	1.9*
O=C(OC[C@@H]1O[C@H]1c1ccccc1)Oc1ccc([N+](=O)[O-])cc1	-1	.	5	.
CCCN1CCc2nc(NC(=O)c3sc4ccccc4c3Cl)sc2C1	-1	34*	8	0
CC(C)Nc1cc(N(C)CCO)c2noc3c2c1C(=O)c1ccccc1-3	0	15	26	0
CCN(CC)c1ncnc2c1cnn2-c1cccc(C)c1	1	60*	4	0
Cc1ccc(C(=O)OCC(=O)c2ccc([N+](=O)[O-])cc2)cc1	-1	-9	4	0
COC(=O)C(Cc1ccccc1)NC(=O)C(Cc1ccccc1)NC(=O)OCc1ccccc1 (centres undefined)	1	1	-6	0
CCCCC(=O)NC(c1ccc(OC)cc1)c1ccc2cccnc2c1O (centres undefined)	0	80*	41	-2
OCC1CCCCN1Cc1cc(Cl)c2cccnc2c1O (centres undefined) (tested in a mixture with another compound)	0	76*	66*	0

From PubChem BioAssay
